PHOSPHO1 inh: PHOSPHO1 (human) inhibition | Q8TCT1 | AID 1565 | recombinant PHOSPHO1, absorbance phosphatase assay | 290,000 compounds, 1.1% hits | inhibition, % at 13.3 µM; in the data active means inhibition above about 60%
Target sequence (Q8TCT1 whole entry, looked up): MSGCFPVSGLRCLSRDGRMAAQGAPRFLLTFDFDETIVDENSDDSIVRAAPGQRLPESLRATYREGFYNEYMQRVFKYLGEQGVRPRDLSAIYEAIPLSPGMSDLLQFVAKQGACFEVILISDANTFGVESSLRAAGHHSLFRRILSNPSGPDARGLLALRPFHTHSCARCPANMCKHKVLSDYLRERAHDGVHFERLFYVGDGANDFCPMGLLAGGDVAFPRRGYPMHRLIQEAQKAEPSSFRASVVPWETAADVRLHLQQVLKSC
MLLE-PAM2 inh: blocks PAM2 peptide binding to the PABP1 MLLE domain | GST-MLLE / FITC-PAM2 fluorescence polarization | 360,000 compounds, 0.36% hits | inhibition, % at 20 µM | AID 588489 | P11940; in the data active means inhibition above about 35%, passing the limit was not always enough;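 further: plate controls were DMSO wells with GST-MLLE for no effect and wells lacking GST-MLLE protein for full effect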
CRFBP-R2 block: CRF-BP/CRF-R2 complex antagonism. 350,000 compounds, 0.59% hits. HEK293 CRF-R2/CRF-BP, CRF-induced calcium fluorescence. AID 588475. inhibition, % at 11.8 µM;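 active means inhibition of the ligand-induced calcium signal above about 50% at the single tested concentration, limit read from the data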
PABP polyA inh: PABP-poly(A) binding inhibition; PABP-poly(A) RNA binding, fluorescence polarization; inhibition, % at 35 µM; AID 2014; 290,000 compounds, 1% hits;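 further: calls also rest on retests at 20 µM and on dose response follow-up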
eIF4H FP inh: inhibitors of RNA binding by human eIF4H; Q15056; eIF4H fluorescence polarization binding assay; inhibition, % at 35 µM; 290,000 compounds, 0.94% hits; AID 2012;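 further: calls also rest on retests at 20 µM and on dose response follow-up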
An asterisk follows results filed as active; i = inactive; u = inconclusive; x = no result shown; + = active, no number. Compounds with a hit are over-represented: about 2.6% of the library has one in this group of screens. Unless noted, how the calls were made is not given here.

SMILES	PHOSPHO1 inh	MLLE-PAM2 inh	CRFBP-R2 block	PABP polyA inh	eIF4H FP inh
O=C(c1cc(C2CC2)nn1-c1ccccc1)N1CCN(Cc2ccccc2)CC1	x	3	2	x	x
Nc1nc(=S)c2ncn(C3OC(CO)C(O)C3O)c2[nH]1 (centres undefined)	-43	29	0	53*	89*
CCOC(=O)C1CCCN(C(=O)c2ccc(-c3ccc([N+](=O)[O-])cc3)o2)C1 (centres undefined)	x	41*	1	x	x
O=C(O)c1ccc(COc2ccc(/C=N/NC(=O)c3cccs3)cc2)cc1	77*	-111	5	58*	-1
O=C(Nc1ccc2ncccc2c1)c1ccccc1Cl	31	-132	-12	74*	0
CCC(C)Cn1c(C(C)O)nc2ccccc21 (centres undefined)	-9	-4	-4	61	+
CCn1c(CSc2nnc3ccccn23)nc2cc(C(=O)O)ccc21	-3	31	5	128*	129*
O=C1NN(c2ccc(F)cc2)C(=O)/C1=C\C=C\c1ccco1	0	0	31	+	88*
COc1cccc(C(O)c2nc(-c3cccc(C#N)c3)cs2)c1 (centres undefined)	x	-10	x	x	x
Cc1nnc(-c2ccco2)c2cn(-c3cccc(Br)c3)nc12	14	-68	-13	-10	64*
COc1cc(/C=c2\s/c(=C(/C#N)C(=O)N3CCCC3)n(-c3ccccc3)c2=O)ccc1O	-3	-33	-44	112*	80*
CCCN(CCC)c1ccc(/C=C/c2ccc3cc(OCC)ccc3n2)cc1	27	-95	-23	41*	u
O=c1[nH]c2ccccc2nc1/C=C/c1ccccc1	28	-14	-2	29	44
CC1C(=O)C(C)C(c2ccc(Br)cc2)NC1c1ccc(Br)cc1 (centres undefined)	x	-2	32	16	25
CC[C@H](C)[C@@H](CO)NC(=O)[C@H]1O[C@@H](n2ccc(N)nc2=O)[C@H](O)[C@@H]1O	x	14	x	x	x
COC(=O)c1[nH]c2ccc(C)cc2c1NC(=O)CN1CCc2cc(OC)c(OC)cc2C1	69*	-54	5	29	-8
CC(NC(=O)COC(=O)C12CC3CC(CC(Br)(C3)C1)C2)c1ccccc1 (centres undefined)	x	4	62*	x	x
CC(SC(C)C(=O)NN=Cc1cccc(F)c1)C(=O)NN=Cc1cccc(F)c1 (centres undefined)	x	6	-42	x	x
CCn1c(-c2ccccc2O)n[nH]c1=S	65*	4	14	-2	-12
O=C(CCCCCn1c(=S)[nH]c2ccc(N3CCOCC3)cc2c1=O)NCc1ccc(Cl)cc1	-81	-73	9	17	-4
CN1CCN(CC(=O)Nc2cc(N(C)C)nc3ccccc23)CC1	29	3	58*	41	2
Cc1n[nH]c(=S)c2nn(-c3ccccc3F)c(C)c12	65*	-8	-7	13	2
COc1ccc(NC(=O)CSc2nnc(-c3ccco3)c(-c3ccco3)n2)cc1OC	24	-2	5	28	64*
CC(C)(C)CN1CCNC(=O)C1CC(=O)NCCN1CCCc2ccccc21 (centres undefined)	26	18	2	16	58*
Nc1nonc1C(=O)N/N=C/c1ccc(-c2cccc(C(=O)O)c2)o1	17	x	x	-12	55*
SMILES	PHOSPHO1 inh	MLLE-PAM2 inh	CRFBP-R2 block	PABP polyA inh	eIF4H FP inh
CC[C@H](C)[C@H]1CNC(=O)C(=O)N1CC1CCN(CCCc2ccc(OC)c(OC)c2)CC1	x	8	-7	x	x
Oc1ccc(Cl)cc1C=Nc1ccccc1Br	8	-3	-2	-4	-4
C[C@@H]1CCCCO[C@@H](CN(C)Cc2ccccc2)[C@@H](C)CN([C@H](C)CO)C(=O)c2cc(N(C)C)ccc2O1	x	-8	-7	x	x
Cc1ccc(-n2nc3c(=O)n(CCCC(=O)NCc4ccco4)nc(C)c3c2C)cc1	64*	-3	10	x	x
CCC(=O)N1CCC1(C)C(=O)Nc1ccc(OC)c(OC)c1 (centres undefined)	x	6	x	x	x
CCOc1ccc(CCNC(=O)c2cccc(NC3=NC4CS(=O)(=O)CC4S3)c2)cc1OCC (centres undefined)	7	-78	50*	-1	-7
CCOC(=O)/C(C#N)=C/c1cccc([N+](=O)[O-])c1	64*	3	14	1	-2
COCCCn1c(SCC(=O)NCc2ccccc2)nc2ccccc2c1=O	-8	5	3	21	-4
O=C(NCc1ccc(Cl)cc1)c1cnccn1	45	11	-3	-1	-7
O=C(CSc1nnc(-c2ccccn2)n1Cc1ccco1)c1ccccc1	59	-22	23	-7	-1
CC(C)CC(c1nc2ccccc2[nH]1)n1c(-c2ccccc2Br)nc2ccccc21 (centres undefined)	x	-1	x	x	x
COc1ccccc1NC(=O)N(C)C[C@@H]1OCc2cn(nn2)CCCC(=O)N([C@H](C)CO)C[C@H]1C	x	19	-6	x	x
CCCCCc1ccc(C(=O)CCCC)c(=S)[nH]1	2	38*	22	19	7
CCCCC(=O)N(C)c1c(CC)nc2c(OCc3ccccc3C)cccn12	x	9	x	x	x
O=C(COC(=O)c1cn(-c2ccccc2)nc1-c1cccs1)NC1CC1	65*	-9	-30	2	-9
Cc1ccc2c(c1)N1C(=O)c3ccccc3C1C1=C(CC(C)(C)CC1=O)N2 (centres undefined)	-6	10	-9	71	+
CN1CCCCC1(C)C(=O)NCc1cc(Cl)ccc1F (centres undefined)	x	-4	x	x	x
COC(=O)C1=C(C(=O)c2ccccc2)C(c2ccc(O)c(OC)c2)n2nnnc2N1 (centres undefined)	7	6	98*	8	0
O=C1C=CC(=O)N1c1ccccn1	x	36	8	x	x
CC(=O)C1=C(C)NC(SCSc2ccccc2)=C(C#N)C1c1cccnc1 (centres undefined)	-17	x	2	26	3
O=C(c1ccccc1)c1ccccc1N1C(=O)C=CC1=O	25	39*	5	5	-11
CN(C)CCOC(c1ccccc1)c1ccccc1 (tested in a mixture with another compound)	x	-22	i	4	3
CCOC(=O)c1c(-c2ccc(OC)cc2)csc1NC(=O)CNCc1ccco1	5	-6	78*	9	6
COc1ccc(NC(=S)NC(C)Cc2cccs2)cc1 (centres undefined)	2	-48	18	9.7*	108*
NC(=S)Nc1cccc2cc3ccccc3cc12	97*	131	-3	u	u
N#CC1=C(N)N=C(SCc2cccc3ccccc23)C(C(N)=O)C12CCCCC2 (centres undefined)	8	40*	-9	3	-8
Cc1ccccc1NC(=O)/C(C#N)=C\c1cccnc1	0	-87	-29	0	-7

Bioassay records from PubChem BioAssay.
